This assay concerns the target Estrogen receptor (Homo sapiens) (UniProt P03372). Nature of the assay: displacement of fluorescent estrogen from ERalpha – cell-based, Cos7 ERalpha-GFP, flow cytometry, primary screen (AID 1211).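 Note: 0% = DMSO vehicle wells and 100% = no E2-Alexa633 signal left.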 The following applies: fluorescent ligand competition, stronger effect = higher value. (In general: In flow cytometry, cells or beads pass a laser one at a time.)

Activity calls are given as the source filed them. The rule behind the calls is not given here.

Chain of Estrogen receptor (Homo sapiens) (P03372 whole entry, looked up): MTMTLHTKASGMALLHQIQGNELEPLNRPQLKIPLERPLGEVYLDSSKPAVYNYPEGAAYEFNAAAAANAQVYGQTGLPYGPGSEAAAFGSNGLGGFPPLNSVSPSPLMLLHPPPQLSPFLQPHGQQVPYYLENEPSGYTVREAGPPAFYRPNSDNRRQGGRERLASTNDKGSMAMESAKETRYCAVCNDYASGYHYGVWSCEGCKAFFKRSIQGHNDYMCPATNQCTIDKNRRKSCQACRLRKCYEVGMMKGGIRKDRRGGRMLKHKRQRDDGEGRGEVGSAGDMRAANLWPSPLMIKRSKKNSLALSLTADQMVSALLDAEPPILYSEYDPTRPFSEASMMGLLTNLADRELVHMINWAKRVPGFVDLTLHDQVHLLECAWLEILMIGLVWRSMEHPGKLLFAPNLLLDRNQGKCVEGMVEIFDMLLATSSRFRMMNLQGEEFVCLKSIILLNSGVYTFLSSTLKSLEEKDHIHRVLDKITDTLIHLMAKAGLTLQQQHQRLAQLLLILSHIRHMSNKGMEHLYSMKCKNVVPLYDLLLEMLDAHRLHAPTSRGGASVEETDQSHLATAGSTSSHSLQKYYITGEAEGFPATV

Take `Cc1nnc(Oc2ccccc2F)c2ccccc12`: the inhibition of ligand binding (at 10 µM) is 36% (inactive) and the inhibition of ligand binding (binding inhibition, at 0.1 µM) turned out to be 57%.
On to `COc1ccc(NC(=O)C(NC(=O)c2ccc(=O)[nH]c2)c2ccc(C)cc2)cc1` (stereo not drawn), for which the inhibition of ligand binding runs as follows: (at 10 µM) 4% (inactive); (binding inhibition, at 0.1 µM) 13%.
The corresponding values for `O=C(Nc1nc(-c2ccc(S(=O)(=O)N3CCOCC3)cc2)cs1)c1ccccc1` are 48% (inactive) and 25%.
On the same counts, the results for `CC(O)C1CCC2C3CC[C@H]4CC(O)CCC4(C)C3CC3(OCCO3)C12C` (stereo partly drawn) are 33% (inactive) and 1%.
On the same counts, the results for `O=C(O)C1CSC(c2coc3ccccc3c2=O)N1` (stereo not drawn) are 6% (inactive) and 47%.
Take `COc1ccc(N2Cc3cccc(C(=O)N4CCN(C(=O)c5ccco5)CC4)c3C2=O)cc1`: the inhibition of ligand binding reads like this: (at 10 µM) 20% (inactive); (binding inhibition, at 0.1 µM) 38%.
On the same counts, the results for `COc1ccccc1/C=c1\sc2nc(-c3ccco3)nn2c1=O` are 40% (inactive) and 25%.
The corresponding values for `O=c1oc2c(O)c(O)cc3c(=O)oc4c(O)c(O)cc1c4c23` are 0% (inactive) and 4%.
As for `O=c1cc(-c2ccco2)oc2c1ccc1ccccc12`, the inhibition of ligand binding reads like this: (at 10 µM) 48% (inactive); (binding inhibition, at 0.1 µM) 4%.
The corresponding values for `CCOC(=O)c1cc2c(c(CSc3nc4ccccc4c(=O)n3Cc3ccco3)c1)OCOC2` are 46% (inactive) and 18%.
The corresponding values for `O=C(COC(=O)c1ccccc1Oc1ccccc1)NCc1ccco1` are 13% (inactive) and 53%.
On the same counts, the results for `COc1cc(C(C#N)N2N=C(c3ccccc3)CC2c2ccccc2)ccc1O` (stereo not drawn) are 3% (inactive) and 3%.
In the case of `COc1cc(/C=C2\OC(=O)c3c(OC)cccc32)ccc1O`, the inhibition of ligand binding is 24% (inactive) (at 10 µM) and 28% (binding inhibition, at 0.1 µM).
On the same counts, the results for `O=C(COC(=O)CCOc1ccccc1)NCc1ccco1` are 50% (inactive) and 57%.
As for `O=C(CSc1nc2scc(-c3ccco3)c2c(=O)n1-c1ccccc1)NCC1CCCO1` (stereo not drawn), the inhibition of ligand binding was 0% (inactive) (at 10 µM) and 21% (binding inhibition, at 0.1 µM).
On the same counts, the results for `C/C(N)=C(/C#N)C(=O)CSc1nnc(-c2ccc(OC(F)F)cc2)o1` are 20% (inactive) and 24%.
Consider `COc1ccc(N=C2NC(=O)S/C2=C\c2ccc(N(C)C)cc2)cc1`, for which the inhibition of ligand binding was 39% (inactive) (at 10 µM) and 8% (binding inhibition, at 0.1 µM).
The corresponding values for `Cc1noc(C)c1COc1ccc(C(=O)OCC(=O)N2c3ccccc3NC(=O)C2(C)C)cc1` are 59% (inactive) and 16%.
The corresponding values for `Cc1cs/c(=N\N=C\c2ccc(O)cc2)n1Cc1ccco1` are 51% (inactive) and 55%.
With `CCc1oc2c(C)c(O)ccc2c(=O)c1-c1ccc2ccccc2n1`, the inhibition of ligand binding (at 10 µM) was 14% (inactive) and the inhibition of ligand binding (binding inhibition, at 0.1 µM) amounted to 54%.
The corresponding values for `Cc1cc(NC(=O)CSc2cn(CCNC(=O)c3ccc(Cl)cc3)c3ccccc23)no1` are 15% (inactive) and 37%.
Consider `Cc1ccc(N=Cc2c(O)n(-c3ccc4c(c3)OCO4)c(=O)c3ccccc23)cc1`, for which the inhibition of ligand binding is, setting by setting: (at 10 µM) 49% (inactive); (binding inhibition, at 0.1 µM) 19%.
On the same counts, the results for `CCOc1ccccc1C1C(C#N)=C(N)Nc2onc(-c3ccccc3)c21` (stereo not drawn) are 9% (inactive) and 20%.
The corresponding values for `O=C(CSc1ccc(Cl)cc1)c1ccco1` are 42% (inactive) and 65%.
The corresponding values for `COc1ccc(OC)c(NC(=O)c2cc(-c3ccc(C)cc3O)n[nH]2)c1` are 40% (inactive) and 5%.
On to `Cc1ccc(S(=O)(=O)NCCn2c(C)cc3ccccc32)cc1`, for which the inhibition of ligand binding (at 10 µM) is 49% (inactive) and the inhibition of ligand binding (binding inhibition, at 0.1 µM) stood at 17%.
The corresponding values for `CCOC(=O)c1c(/N=C/c2ccc(O)cc2O)sc2c1CCC2` are 58% (inactive) and 42%.
On the same counts, the results for `COc1cc2c(cc1O)CC[n+]1cc3c(OC)c(OC)ccc3cc1-2` are 46% (inactive) and 9%.
The corresponding values for `COc1ccc(Cl)cc1NC(=O)c1ocnc1C` are 21% (inactive) and 3%.
As to `Cc1cc(-c2ccccc2)nc2cc(C(N)=O)nn12`, the inhibition of ligand binding runs as follows: (at 10 µM) 42% (inactive); (binding inhibition, at 0.1 µM) 5%.
On the same counts, the results for `Cc1nnc(SCC(=O)NC(=O)NCc2ccco2)n1Cc1ccccc1` are 8% (inactive) and 12%.
With `Cn1c(C(=O)Nc2ccc3c(c2)OCO3)cc2c(=O)n(C)c3ccccc3c21`, the inhibition of ligand binding is, setting by setting: (at 10 µM) 26% (inactive); (binding inhibition, at 0.1 µM) 15%.
In the case of `CCOC(=O)c1c(NC(=O)CSc2nnc(-c3ccccc3)o2)sc(C(C)=O)c1C`, the inhibition of ligand binding was 21% (inactive) (at 10 µM) and 33% (binding inhibition, at 0.1 µM).
The corresponding values for `Cc1c2cc(O)c(=O)cc-2oc2cc(O)c(O)cc12` are 31% (inactive) and 51%.
On the same counts, the results for `Cc1cc(C)n2nc(SCc3cc(=O)oc4cc(O)ccc34)nc2n1` are 49% (inactive) and 5%.
On the same counts, the results for `COc1cccc(C(=O)NC2CCN(C(=O)N3c4ccccc4Sc4ccccc43)CC2)c1` are 60% (inactive) and 13%.
Turning to `Cn1c(SCC(=O)Nc2sccc2C#N)nnc1-c1ccccc1`, the inhibition of ligand binding was 17% (inactive) (at 10 µM) and 24% (binding inhibition, at 0.1 µM).
Regarding `CC1CCN(S(=O)(=O)c2ccc(NC(=O)Cc3cccs3)cc2)CC1`, the inhibition of ligand binding is 62% (inactive) (at 10 µM) and 56% (binding inhibition, at 0.1 µM).
The corresponding values for `Oc1ccc(N=Cc2ccc(O)c(O)c2)cc1` are 0% (inactive) and 41%.

(Values after PubChem BioAssay AID1211 (NMMLSC, 2008).)
